Data on eight compounds can be found in PubChem BioAssay.

A short description of assay [1]: HepG2 liver cancer cell viability effects, profiling panel, resazurin fluorescence, 24 h, PK04 Diversity Set (AID 1172). Conditions: higher = more signal. In general terms: The colour change of resazurin is a common sign of viable cells or microbes.
Assay [2] is described as follows: basal S. cerevisiae growth modulation, no modifier, primary screen, OD600, strain BY4716, 24 h, basal condition (AID 1173). The note with it: OD600, 24 h, higher = more signal, called active from +8 up or from −8 down.
A short description of assay [3]: MM1S myeloma cell viability, profiling panel, resazurin fluorescence, basal, 24 h, PK04 Diversity Set (AID 1174).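 Note: MM1S multiple myeloma cell line.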 Conditions: higher = more signal, called active from +8 up or from −8 down.
Assay [4] concerns the target Dihydroorotate dehydrogenase (quinone), mitochondrial (Plasmodium falciparum (isolate 3D7)) (UniProt Q08210). As to the kind of experiment: PfDHODH enzyme inhibitors, primary screen, biochemical, C-terminal His tag, absorbance 600 nm (AID 1175).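 Note: recombinant parasite enzyme with a five histidine tag at its C terminus.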 The note with it: DCIP absorbance 600 nm, higher = more signal, called active from +8 up or from −8 down.
A short description of assay [5]: P. aeruginosa biofilm formation inhibitors, primary screen, strain PAO1, LB-PBS medium, absorbance 600 nm (AID 1176). The note with it: P. aeruginosa PAO1 growth/biofilm, A600, 12 h; higher = more signal.
Assay [6] in a line: S. cerevisiae RM11-1a growth modifiers, primary screen, strain RM11-1a, OD600, basal, 24 h (AID 1177).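 Note: cultures grown under basal conditions with no added stressor.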 The note with it: OD600, 24 h, higher = more signal, called active from +8 up or from −8 down.
Assay [7] is described as follows: E. coli acrAB mutant growth effects, primary screen, E. coli filamentation inducers, strain DRC39, OD650, 24 h (AID 1178).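 Note: growth measured as culture turbidity by optical density at 650 nm.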 The note with it: higher = more signal, called active from +8 up or from −8 down.
Assay [8] is described as follows: E. coli acrAB mutant growth effects, primary screen, E. coli filamentation inducers, strain DRC39, OD650, 48 h (AID 1179).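 Note: screen aims at cell division blockers that make cells filament.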 Conditions: E. coli DRC39 delta-acrAB growth, higher = more signal, called active from +8 up or from −8 down.
A short description of assay [9]: RPMI8226 myeloma cell viability, profiling panel, resazurin fluorescence, basal, 24 h, PK04 Diversity Set (AID 1180).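 Note: RPMI8826 multiple myeloma cell line at 5000 cells per well.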 Conditions: higher = more signal.
In assay [10] the target is E3 ubiquitin-protein ligase XIAP (Homo sapiens) (UniProt P98170). The assay can be described thus: XIAP binders, primary screen, biophysical, small-molecule microarray, fluorescence 635 nm (AID 1181).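 Note: score merges 667 nm emission and signal to noise over triplicate slides.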 The note with it: small-molecule microarray binding, higher = more signal.
Assay [11] concerns XIP peptide (Xip251-270) binding. The assay can be described thus: small-molecule binders of XIP peptide, primary screen, biochemical, small-molecule microarray, fluorescence 635/667 nm, 0.1 µg/mL protein (AID 1182). Conditions: fluorescent protein binding, 635 nm, higher = more signal, called active from +8 up or from −8 down.
A further assay relates to XIP peptide (Xip251-270). The assay can be described thus: small-molecule binders of XIP peptide, primary screen, biochemical, small-molecule microarray, fluorescence 635/667 nm, 0.5 µg/mL protein (AID 1183). The note with it: small-molecule microarray binding, fluorescence 635 nm; higher = more signal.
Assay [12] is described as follows: Plasmodium falciparum growth inhibition, primary screen, strain 3D7, DAPI fluorescence, 100 nL (AID 1184).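 Note: parasites grown inside human red blood cells in medium with human serum.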 Conditions: P. falciparum 3D7 growth, 3 d, higher = more signal.
The target in assay [13] is Homeobox protein Hox-A13 (Mus musculus) (UniProt Q62424). As to the kind of experiment: inhibitors of HoxA13-DNA binding, primary screen, biochemical, fluorescence polarization, labeled oligonucleotide (AID 1185). Conditions: 15 min, higher = more signal, called active from +8 up or from −8 down. For orientation: Polarisation of emitted light reports the rotation of a fluorescent probe.

A short description of assay [14]: inhibitors of hydroxyurea-induced Chk1 phosphorylation, primary screen, imaging, HeLa, phospho-Chk1 antibody, percent positive cells (AID 1186). The note with it: hydroxyurea-induced phospho-Chk1 immunofluorescence imaging, higher = more signal.
Assay [15] is described as follows: inhibitors of hydroxyurea-induced Chk1 phosphorylation, primary screen, imaging, HeLa, phospho-Chk1 nuclear intensity (AID 1187). Conditions: hydroxyurea-induced phospho-Chk1 immunofluorescence imaging, higher = more signal.

Calls of active or inactive are those of the source. Unless noted, the rule behind the calls is not given here.

Sequence of Dihydroorotate dehydrogenase (quinone), mitochondrial (Plasmodium falciparum (isolate 3D7)) (Q08210 whole entry, looked up): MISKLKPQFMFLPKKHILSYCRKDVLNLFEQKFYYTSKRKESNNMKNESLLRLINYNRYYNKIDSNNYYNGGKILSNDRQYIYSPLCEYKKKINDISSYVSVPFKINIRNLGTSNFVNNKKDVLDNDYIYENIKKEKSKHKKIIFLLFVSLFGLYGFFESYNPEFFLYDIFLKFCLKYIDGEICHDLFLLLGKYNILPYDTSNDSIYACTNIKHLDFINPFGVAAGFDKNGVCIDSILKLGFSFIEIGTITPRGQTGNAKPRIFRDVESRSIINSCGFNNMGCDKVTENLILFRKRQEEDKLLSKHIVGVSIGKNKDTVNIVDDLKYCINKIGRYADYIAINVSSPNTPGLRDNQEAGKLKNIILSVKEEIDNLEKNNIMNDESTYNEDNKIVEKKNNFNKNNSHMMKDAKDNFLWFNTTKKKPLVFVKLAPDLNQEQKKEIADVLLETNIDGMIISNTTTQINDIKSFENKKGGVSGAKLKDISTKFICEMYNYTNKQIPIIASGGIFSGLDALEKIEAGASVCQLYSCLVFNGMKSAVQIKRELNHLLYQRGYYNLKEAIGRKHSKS
Sequence of E3 ubiquitin-protein ligase XIAP (Homo sapiens) (P98170 whole entry, looked up): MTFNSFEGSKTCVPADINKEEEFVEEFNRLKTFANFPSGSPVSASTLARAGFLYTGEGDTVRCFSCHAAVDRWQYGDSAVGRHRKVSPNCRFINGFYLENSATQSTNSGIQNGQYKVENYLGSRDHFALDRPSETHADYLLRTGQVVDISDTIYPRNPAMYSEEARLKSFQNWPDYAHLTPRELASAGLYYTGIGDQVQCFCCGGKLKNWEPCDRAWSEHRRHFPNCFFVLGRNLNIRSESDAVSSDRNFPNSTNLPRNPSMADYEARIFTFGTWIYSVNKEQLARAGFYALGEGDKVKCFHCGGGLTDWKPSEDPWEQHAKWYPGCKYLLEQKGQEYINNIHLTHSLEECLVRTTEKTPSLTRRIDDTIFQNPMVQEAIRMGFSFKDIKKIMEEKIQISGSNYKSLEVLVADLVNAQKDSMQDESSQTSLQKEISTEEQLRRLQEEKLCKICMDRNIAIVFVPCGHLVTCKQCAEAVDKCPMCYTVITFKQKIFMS
Sequence of Homeobox protein Hox-A13 (Mus musculus) (Q62424 whole entry, looked up): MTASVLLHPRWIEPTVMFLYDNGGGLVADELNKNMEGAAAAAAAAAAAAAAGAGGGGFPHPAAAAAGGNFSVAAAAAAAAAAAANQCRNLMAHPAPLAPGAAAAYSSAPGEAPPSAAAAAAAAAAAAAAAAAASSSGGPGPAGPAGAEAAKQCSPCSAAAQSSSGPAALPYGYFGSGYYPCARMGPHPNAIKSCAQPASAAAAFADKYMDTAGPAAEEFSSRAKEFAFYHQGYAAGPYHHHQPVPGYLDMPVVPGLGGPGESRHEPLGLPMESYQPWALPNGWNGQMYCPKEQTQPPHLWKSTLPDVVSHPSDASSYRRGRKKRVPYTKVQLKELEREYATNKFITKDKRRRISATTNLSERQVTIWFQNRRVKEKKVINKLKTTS

With `CO[C@H]1O[C@H](CO)[C@@H](OC(=O)c2ccc(Br)cc2)[C@@H]2OC(=O)[C@H](Cc3cccc(Br)c3)C/C=C/C[C@@H](Cc3cccc(Br)c3)C(=O)O[C@@H]12`, the z-score in assay [1] was -0.673; in [2] it was -0.611 (inactive); in assay [3], -0.402 (inactive); in assay [5] it was 0.566 (inactive); in assay [6], 0.393 (inactive); in [7], 0.198 (inactive). Moreover, the z-score in [8] is 0.188 (inactive); in [9], -1.47; in assay [12], -0.706; in [13], -2.82 (inactive); in assay [14], 0.373 (inactive); in [15], 0.574 (inactive). Moreover, the composite z-score in [4] is -0.71 (inactive); in [10] it was -0.0663; in assay [11], 1.69 (inactive); in the assay on XIP peptide (Xip251-270), 0.675.

As for `CN(C)C(=O)[C@@]1(Cc2ccccc2N=[N+]=[N-])N=C(c2ccc(OCCCO)cc2)O[C@H]1c1ccccc1N=[N+]=[N-]`, the z-score was -0.663 in assay [1]; 0.582 (inactive) in assay [2]; -1.8 (inactive) in [3]; -0.73 (inactive) in assay [5]; 2.9 (inactive) in [6]; 0.732 (inactive) in [7]. Further, the z-score in assay [8] was -0.421 (inactive); in [9], -2.2; in assay [12] it was -2.32; in [13] it was -4.6 (inactive); in [14] it was 0.0092 (inactive); in assay [15], 0.398 (inactive). Also, the composite z-score was 1.32 (inactive) in assay [4], 1.98 in [10], 0.976 (inactive) in assay [11] and 0.596 in the assay with XIP peptide (Xip251-270).

Take `CCOC(=O)C[C@H]1[C@H](OC(=O)c2ccccc2-c2ccccc2)[C@@H](NC(=O)c2ccccc2)c2cc(OCCCO)ccc2N1C(=O)Cc1ccc(OC)cc1`: the z-score in assay [1] is 0.834; in [2], 0.606 (inactive); in assay [3], -0.397 (inactive); in [5], 0.142 (inactive); in assay [6], 0.143 (inactive); in assay [7] it was 0.228 (inactive). Besides, the z-score in assay [8] is 0.15 (inactive); in assay [9] it was -0.37; in assay [12] it was -0.375; in [13] it was -2.77 (inactive); in [14], 0.237 (inactive); in assay [15], 0.356 (inactive). Also, the composite z-score in assay [4] was -0.369 (inactive); in assay [10] it was 0.0871; in assay [11], -0.231 (inactive); with XIP peptide (Xip251-270), -0.73.

Take `O=C1O[C@H](c2ccccc2)[C@H](c2ccccc2)N2[C@H]1[C@@H](C(=O)N1CCN(c3ncccn3)CC1)[C@]1(C(=O)Nc3ccc(C#CCCO)cc31)[C@H]2c1ccccc1OCCO`: the z-score in assay [1] was -0.141; in assay [2], 0.687 (inactive); in [3], -0.31 (inactive); in assay [5], 1.34 (inactive); in [6], 1.91 (inactive); in assay [7], 0.156 (inactive). In addition, the z-score was 0.614 (inactive) in [8]; -1.36 in [9]; -2.19 in [12]; -1.29 (inactive) in [13]; -0.329 (inactive) in assay [14]; -0.529 (inactive) in [15]. Besides, the composite z-score was -0.49 (inactive) in assay [4], -0.16 in [10], 0.439 (inactive) in assay [11] and 0.808 with XIP peptide (Xip251-270).

For the compound `[N-]=[N+]=Nc1ccccc1C[C@]1(C(=O)NCCN2CCOCC2)N=C(c2ccc(OCCCO)cc2)O[C@H]1c1ccccc1N=[N+]=[N-]`, the z-score in assay [1] is -1.31; in assay [2], -4.84 (inactive); in assay [3] it was -1.83 (inactive); in assay [5], -0.596 (inactive); in assay [6] it was -0.505 (inactive); in [7], -0.0345 (inactive). For the same compound, the z-score in [8] was 1.31 (inactive); in assay [9] it was -2.13; in assay [12] it was -2.21; in assay [13], -3.22 (inactive); in [14], -1.3 (inactive); in assay [15], -2.17 (inactive). For the same compound, the composite z-score was -0.695 (inactive) in [4], 0.0402 in assay [10], 1.24 (inactive) in assay [11] and 0.682 with XIP peptide (Xip251-270).

Take `O=C1c2ccccc2[C@](Cc2ccccc2I)(C(=O)NCC(F)(F)F)[C@H](c2ccc(CO)cc2)N1Cc1ccccc1`: the z-score in [1] was 0.846; in [2], -0.895 (inactive); in assay [3], -0.277 (inactive); in [5], -0.0344 (inactive); in [6] it was 0.0123 (inactive); in assay [7] it was 0.496 (inactive). Further, the z-score in assay [8] was 1.07 (inactive); in [9] it was 0.675; in assay [12], -0.945; in [13], -4.04 (inactive); in assay [14], -0.25 (inactive); in [15], -0.634 (inactive). Besides, the composite z-score in assay [4] is -0.537 (inactive); in assay [10], -0.0962; in assay [11], 0.164 (inactive); in the assay with XIP peptide (Xip251-270), 0.647.

`CO[C@H]1O[C@H](CO)[C@@H](OC(=O)Nc2ccc(C(F)(F)F)cc2)[C@H](OC(=O)Nc2ccccc2)[C@H]1OC(=O)Nc1ccccc1`: the z-score in assay [1] was -5.15; in assay [2], 0.0673 (inactive); in assay [3], -6.47 (inactive); in assay [5], -0.276 (inactive); in assay [6] it was 2.72 (inactive); in [7], 0.201 (inactive). Moreover, the z-score in [8] was -1.17 (inactive); in assay [9], -6.11; in assay [12], -2.56; in [13], -5.12 (inactive); in assay [14], -0.628 (inactive); in assay [15], -0.699 (inactive). Further, the composite z-score in [4] is 0.0214 (inactive); in assay [10], 0.166; in assay [11], 1.91 (inactive); in the assay with XIP peptide (Xip251-270) it was 0.911.

Consider `CCOC(=O)C[C@H]1[C@H](OC(=O)Cc2ccc3c(c2)OCO3)[C@@H](NC(=O)c2ccccc2)c2cc(OCCCO)ccc2N1C(=O)c1ccc2ccccc2n1`, for which the z-score in assay [1] is -0.287; in assay [2] it was -1.02 (inactive); in [3], 0.426 (inactive); in assay [5], -0.0057 (inactive); in [6] it was -1.68 (inactive); in assay [7] it was 0.907 (inactive). The z-score is 0.88 (inactive) in [8]; 0.121 in assay [9]; 0.93 in assay [12]; -3.68 (inactive) in [13]; -0.467 (inactive) in assay [14]; -0.259 (inactive) in [15]. The composite z-score in assay [4] is -1.03 (inactive); in assay [10], -0.138; in [11], -0.263 (inactive); in the assay with XIP peptide (Xip251-270), -0.101.
